This note sets out measurements from PubChem BioAssay.

In test [1] the test system is Plasmodium falciparum Sir2 (PF13_0152, Sir2A). As to the kind of experiment: Plasmodium falciparum Sir2A binding compounds – biochemical, small-molecule microarray, 635 nm fluorescence, primary screen (AID 1098).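 Also: score merges spot fluorescence intensity with its signal-to-noise ratio.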 To be noted: fluorescence 635 nm, higher = more signal.
Test [2] is described as follows: probe aDKK1 binding to arrayed compounds – biochemical, biotinylated probe, 635/667 nm fluorescence, primary screen (AID 1099).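 Also: score merges 667nm spot fluorescence with signal to noise across triplicate slides.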 Particulars: small-molecule microarray, higher = more signal.
The nature of test [3]: probe aCHRDL2 binding to arrayed compounds – biochemical, biotinylated probe, 635/667 nm fluorescence, primary screen (AID 1100). To be noted: small-molecule microarray, higher = more signal.
Test [4] in a line: change in splice reporter luminescence, either direction, cell-based, HEK293, spliceosome inhibition project, primary screen (AID 1101).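 Also: HEK293 cells carrying a splicing-competent luciferase reporter gene; test concentration not given here.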 To be noted: HEK293 splicing luciferase reporter, 24 h, higher = more signal, called active from +8 up or from −8 down.
Test [5] deals with Fibroblast growth factor 10 (Homo sapiens) (UniProt O15520). As to the kind of experiment: compounds binding fibroblast growth factor 10 – biochemical, small-molecule microarray, 635 nm fluorescence, primary screen (AID 1102). To be noted: FGF10 binding, fluorescence 635 nm, higher = more signal.
Sequence of Fibroblast growth factor 10 (Homo sapiens) (O15520 whole entry, looked up): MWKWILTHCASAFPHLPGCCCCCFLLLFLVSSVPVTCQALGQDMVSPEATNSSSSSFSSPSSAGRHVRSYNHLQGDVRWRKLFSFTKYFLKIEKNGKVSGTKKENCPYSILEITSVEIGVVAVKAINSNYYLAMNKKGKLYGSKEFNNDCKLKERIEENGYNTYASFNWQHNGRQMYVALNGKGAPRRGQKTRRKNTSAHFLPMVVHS
Test [6] concerns glycogen synthase kinase-3 (GSK3A per assay name; protocol says GSK3B). The experiment in a line: compounds binding glycogen synthase kinase-3 – biochemical, small-molecule microarray, 635 nm fluorescence, GSK3A, primary screen (AID 1103). Also: the record names both GSK3A and GSK3B. To be noted: fluorescence 635 nm, higher = more signal.
For test [7], the target named is Epidermal growth factor receptor (Homo sapiens) (UniProt P00533). As to the kind of experiment: compounds binding epidermal growth factor receptor – biochemical, small-molecule microarray, 635 nm fluorescence, primary screen (AID 1104).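 Also: score merges 667 nm emission intensity with spot signal to noise over triplicate slides.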 To be noted: EGFR binding, higher = more signal.
Sequence of Epidermal growth factor receptor (Homo sapiens) (P00533 whole entry, looked up): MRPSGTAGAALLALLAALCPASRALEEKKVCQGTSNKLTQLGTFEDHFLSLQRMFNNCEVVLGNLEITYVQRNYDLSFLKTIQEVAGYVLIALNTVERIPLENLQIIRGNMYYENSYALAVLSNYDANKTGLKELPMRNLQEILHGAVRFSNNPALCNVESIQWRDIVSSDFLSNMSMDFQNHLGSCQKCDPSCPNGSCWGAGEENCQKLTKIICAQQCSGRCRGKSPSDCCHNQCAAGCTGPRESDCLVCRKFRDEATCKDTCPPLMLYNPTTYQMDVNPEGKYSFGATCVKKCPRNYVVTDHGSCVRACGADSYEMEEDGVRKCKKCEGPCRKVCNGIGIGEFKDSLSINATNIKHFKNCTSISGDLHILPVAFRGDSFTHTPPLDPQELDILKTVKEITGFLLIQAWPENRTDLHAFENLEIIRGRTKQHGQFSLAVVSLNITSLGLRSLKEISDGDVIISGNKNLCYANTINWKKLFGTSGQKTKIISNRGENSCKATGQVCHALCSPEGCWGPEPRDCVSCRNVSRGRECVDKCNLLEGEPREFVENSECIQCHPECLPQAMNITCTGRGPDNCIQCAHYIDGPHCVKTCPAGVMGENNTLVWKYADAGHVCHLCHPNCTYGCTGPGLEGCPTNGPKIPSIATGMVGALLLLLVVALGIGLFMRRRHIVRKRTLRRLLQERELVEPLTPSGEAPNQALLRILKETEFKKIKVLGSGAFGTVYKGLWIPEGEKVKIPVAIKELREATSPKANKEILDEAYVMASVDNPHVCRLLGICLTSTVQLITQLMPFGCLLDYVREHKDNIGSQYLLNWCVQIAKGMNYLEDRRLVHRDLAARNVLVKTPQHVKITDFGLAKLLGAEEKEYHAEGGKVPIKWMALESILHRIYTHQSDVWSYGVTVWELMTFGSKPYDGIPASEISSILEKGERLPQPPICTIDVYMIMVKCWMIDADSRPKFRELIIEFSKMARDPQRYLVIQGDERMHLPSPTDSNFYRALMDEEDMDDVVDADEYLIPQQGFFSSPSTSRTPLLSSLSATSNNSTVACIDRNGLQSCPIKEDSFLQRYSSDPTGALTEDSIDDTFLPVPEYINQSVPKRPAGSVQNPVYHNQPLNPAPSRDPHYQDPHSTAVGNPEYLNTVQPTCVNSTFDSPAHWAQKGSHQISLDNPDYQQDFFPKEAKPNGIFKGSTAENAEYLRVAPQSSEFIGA
Test [8] addresses Follistatin-related protein 3 (Homo sapiens) (UniProt O95633). As to the kind of experiment: compounds binding follistatin-related protein 3 – biochemical, small-molecule microarray, 635 nm fluorescence, primary screen (AID 1105).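 Also: score merges emission near 667 nm and signal to noise per printed spot across three slides.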 To be noted: FSTL3 binding, higher = more signal.
Test [9] deals with Dickkopf-related protein 1 (Homo sapiens) (UniProt O94907). The experiment in a line: small molecules binding DKK1 protein – biochemical, small-molecule microarray, 635 nm fluorescence scan, primary screen (AID 1106).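 Also: score merges emission near 667 nm with signal to noise over three replicate slides.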 Particulars: higher = more signal.
Sequence of Dickkopf-related protein 1 (Homo sapiens) (O94907 whole entry, looked up): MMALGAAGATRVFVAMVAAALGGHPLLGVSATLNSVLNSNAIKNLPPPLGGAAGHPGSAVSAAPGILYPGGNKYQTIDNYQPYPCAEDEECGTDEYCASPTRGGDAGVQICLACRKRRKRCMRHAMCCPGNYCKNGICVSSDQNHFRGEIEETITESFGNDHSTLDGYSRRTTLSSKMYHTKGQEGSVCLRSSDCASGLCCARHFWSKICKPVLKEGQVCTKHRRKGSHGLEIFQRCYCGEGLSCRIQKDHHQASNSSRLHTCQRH
Test [10] deals with Inhibin beta A chain (activin A). The experiment in a line: small molecules binding activin A – biochemical, small-molecule microarray, 635 nm fluorescence scan, primary screen (AID 1107).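 Also: mouse activin A protein probed at 4.33 µg/mL on printed slides; score merges bound-protein fluorescence near 667 nm with spot signal-to-noise.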 To be noted: INHBA, higher = more signal.
Test [11] relates to Human papillomavirus type 1a protein E7 (residues 44-93). As to the kind of experiment: small molecules binding HPV E7 44-93 – biochemical, small-molecule microarray, residues 44-93, 635 nm fluorescence, primary screen (AID 1108).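 Also: E7 fragment applied at 1 µg/mL in TBST for 1 h at 4 C; score combines spot fluorescence with its signal to noise ratio.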 Particulars: fluorescence 635 nm, higher = more signal.
Test [12] can be described thus: hepatitis C replication reporter changes, two-sided – Huh7 cells, luciferase reporter, HCV replication inhibitor project, primary screen (AID 1109).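 Also: huh7 hepatoma cells harbouring a luciferase neomycin HCV replicon reporter; luciferase luminescence as measure of HCV replicon replication; test concentration not given here.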 To be noted: Huh7 HCV replicon luciferase reporter, 48 h; higher = more signal. A general note: In a reporter assay the amount or activity of a reporter protein is the signal.
Test [13] concerns the target Left-right determination factor 2 (Homo sapiens) (UniProt O00292). The experiment in a line: small molecules binding LEFTY2 protein – biochemical, small-molecule microarray, 635 nm fluorescence scan, primary screen (AID 1110). Particulars: higher = more signal.
In test [14] the target is Calmodulin-1 (Homo sapiens) (UniProt P0DP23). The experiment in a line: small molecules binding calmodulin-1 with EGTA – biochemical, small-molecule microarray, Cy5-labelled CALM1, profiling panel (AID 1111).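 Also: labelled calmodulin applied in Tris saline Tween buffer holding calcium plus EGTA and DTT.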 Particulars: Cy5-CALM1 binding fluorescence, higher = more signal.
The target is the same in test [15]. The experiment in a line: small molecules binding Ca-loaded calmodulin-1 – biochemical, small-molecule microarray, Cy5-labelled CALM1, plus calcium, artefact control for SMM control-protein annotation, profiling panel (AID 1112).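 Also: score merges spot fluorescence with signal to noise from triplicate slides.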 To be noted: Cy5-CALM1 binding fluorescence, higher = more signal.
Test [16] in a line: probe aWnt5a binding to arrayed compounds – biochemical, biotinylated probe, 635/667 nm fluorescence, primary screen (AID 1113).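 Also: score merges 667 nm fluorescence intensity with signal-to-noise per printed feature.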 To be noted: small-molecule microarray, higher = more signal.
Test [17] in a line: probe aShh binding to arrayed compounds – biochemical, biotinylated probe, 635/667 nm fluorescence, primary screen (AID 1114).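 Also: probe is biotin-labelled aShh protein from a stem cell growth factor screen; measures binding of labelled protein to compounds printed on the slide; score merges feature fluorescence at 667 nm with signal-to-noise.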 To be noted: small-molecule microarray, higher = more signal.
Test [18] in a line: probe aNog binding to arrayed compounds – biochemical, biotinylated probe, 635/667 nm fluorescence, primary screen (AID 1115).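 Also: probe is biotinylated aNog protein used at 0.15 µg/mL for 1 h at 4 C; z-score combines 667 nm fluorescence of each spot with its signal to noise.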 Particulars: small-molecule microarray, higher = more signal.
Test [19] has as its target Torsin-1A-interacting protein 1 (Homo sapiens) (UniProt Q5JTV8). As to the kind of experiment: compound microarray binding of lysate hLAP1 – cell lysate, small-molecule microarray, COS7 lysate, 635/667 nm fluorescence, primary screen (AID 1116). To be noted: 635 nm fluorescence, higher = more signal.
In test [20] the target is Alpha-bungarotoxin (Bungarus multicinctus) (UniProt P60615). The experiment in a line: compounds binding labelled alpha-BTX control protein – biochemical, small-molecule microarray, Alexa647 label, 635/667 nm fluorescence, artefact control for SMM control protein annotation, profiling panel (AID 1117). To be noted: alpha-BTX-A647 binding fluorescence, higher = more signal.
Sequence of Alpha-bungarotoxin (Bungarus multicinctus) (P60615 whole entry, looked up): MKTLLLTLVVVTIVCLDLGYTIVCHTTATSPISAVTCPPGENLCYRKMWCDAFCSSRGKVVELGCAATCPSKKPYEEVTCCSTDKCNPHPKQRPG

Active and inactive are the calls of the source.

Sequence of Follistatin-related protein 3 (Homo sapiens) (O95633 whole entry, looked up): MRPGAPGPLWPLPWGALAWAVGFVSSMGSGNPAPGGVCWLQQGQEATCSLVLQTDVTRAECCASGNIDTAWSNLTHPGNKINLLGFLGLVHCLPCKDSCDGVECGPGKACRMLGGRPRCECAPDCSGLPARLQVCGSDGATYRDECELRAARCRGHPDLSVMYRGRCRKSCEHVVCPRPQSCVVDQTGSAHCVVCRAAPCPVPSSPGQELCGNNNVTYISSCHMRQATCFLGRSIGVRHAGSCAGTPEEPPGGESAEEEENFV
Sequence of Torsin-1A-interacting protein 1 (Homo sapiens) (Q5JTV8 whole entry, looked up): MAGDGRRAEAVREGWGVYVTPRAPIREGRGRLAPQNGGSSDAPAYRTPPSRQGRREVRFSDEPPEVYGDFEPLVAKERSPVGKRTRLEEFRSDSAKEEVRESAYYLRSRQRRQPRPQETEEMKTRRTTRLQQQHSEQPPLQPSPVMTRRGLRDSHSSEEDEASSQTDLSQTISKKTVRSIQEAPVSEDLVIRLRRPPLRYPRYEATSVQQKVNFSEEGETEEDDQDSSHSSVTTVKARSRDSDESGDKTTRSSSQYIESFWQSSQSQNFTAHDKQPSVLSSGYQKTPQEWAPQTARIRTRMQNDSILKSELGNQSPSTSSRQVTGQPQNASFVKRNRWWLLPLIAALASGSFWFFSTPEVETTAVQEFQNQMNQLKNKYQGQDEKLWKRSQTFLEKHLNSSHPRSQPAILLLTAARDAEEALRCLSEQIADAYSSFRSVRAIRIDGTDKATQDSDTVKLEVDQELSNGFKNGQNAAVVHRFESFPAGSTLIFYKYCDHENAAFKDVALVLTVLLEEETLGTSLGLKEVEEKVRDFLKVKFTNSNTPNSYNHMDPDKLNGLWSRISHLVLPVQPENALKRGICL
Sequence of Left-right determination factor 2 (Homo sapiens) (O00292 whole entry, looked up): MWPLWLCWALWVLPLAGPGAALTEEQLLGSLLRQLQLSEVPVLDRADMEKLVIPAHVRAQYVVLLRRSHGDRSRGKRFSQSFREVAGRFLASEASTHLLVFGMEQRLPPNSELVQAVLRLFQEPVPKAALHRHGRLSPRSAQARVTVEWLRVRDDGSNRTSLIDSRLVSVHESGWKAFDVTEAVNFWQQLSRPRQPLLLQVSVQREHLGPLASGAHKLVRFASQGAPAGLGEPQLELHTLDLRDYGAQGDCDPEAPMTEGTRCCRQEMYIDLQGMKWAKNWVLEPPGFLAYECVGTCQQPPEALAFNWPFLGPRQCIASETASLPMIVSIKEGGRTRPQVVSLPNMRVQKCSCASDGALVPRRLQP

Consider `CO[C@H]1COC(=O)CC=C[C@H](C)[C@@H](NS(=O)(=O)c2ccc(C)cc2)COC(=O)CC=C[C@@H]1C`, for which the composite z-score in test [1] was 0.219; in test [2], -0.257; in [3], -0.674; in [5], 0.582; in test [6], 0.528; in [7], 0.853. Further, the composite z-score in test [8] was 0.579; in test [9] it was 0.761; in test [10], 0.257; in test [11], 0.0839; in test [13], 0.694; in [14], -0.46. Further, the composite z-score in test [15] is -0.521; in [16], -0.0738; in [17] it was -0.13; in test [18], 0.0613; in [19], 0.37; in test [20] it was -0.153. For the same compound, the z-score was -2.06 (inactive) in [4] and -1.72 in [12].
With `CC(=O)OC[C@H]1O[C@H](C#CCCCc2ccccc2)C=C[C@@H]1OC(C)=O`, the composite z-score was 0.829 in test [1]; -0.194 in [2]; -0.33 in [3]; 0.687 in [5]; -0.0427 in [6]; 0.0559 in test [7]. In addition, the composite z-score in [8] was 0.556; in test [9], 0.3; in [10], 1.03; in [11], 0.108; in test [13], 0.615; in test [14], -0.826. The composite z-score in test [15] was -0.794; in test [16] it was -0.118; in test [17], -0.0474; in [18], -0.493; in test [19], 0.298; in test [20], 0.155. In addition, the figures for the z-score in test [4] and in test [12] were 0.492 (inactive) and -2.99, respectively.
As to `CC(CCN1CCc2nc(-c3ccccc3)c(-c3ccccc3)cc2C1)=NOC(C)CN1CCCCc2nc(C)c(C)cc21` (stereo not given), the composite z-score in [1] was 0.646; in test [2] it was -0.0421; in test [3], 0.318; in test [5] it was 0.593; in [6] it was 0.746; in test [7], 0.964. The composite z-score in [8] is 0.609; in test [9] it was 0.77; in test [10], 1.15; in [11], 1.27; in [13], 0.573; in test [14] it was 0.578. The composite z-score in test [15] is -0.0705; in [16], -0.0819; in test [17] it was -0.202; in [18], -0.077; in [19], 0.787; in test [20] it was 0.799. For the same compound, the z-score is -0.0114 (inactive) in test [4] and -2.03 in test [12].
On to `CO[C@H]1COC(=O)[C@H](C)COC(=O)CC=C[C@@H](C)[C@H](OC)COC(=O)CC=C[C@@H]1C`, for which the composite z-score in test [1] is 0.864; in test [2], -0.466; in [3], -1.28; in [5], 0.207; in test [6], 0.432; in [7], 1.47. Also, the composite z-score was 1.32 in [8]; 1.02 in test [9]; 1.28 in test [10]; -0.797 in test [11]; 1.15 in test [13]; -0.556 in test [14]. The composite z-score in [15] is -1.28; in test [16], -0.0944; in [17], -0.0709; in [18], -0.158; in test [19] it was -0.0635; in test [20] it was -0.289. Also, the z-score in test [4] is 0.0172 (inactive); in test [12], -0.265.
On to `COC(=O)CC=C[C@H](C)[C@@H](OCc1ccccc1Br)C(C)C`, for which the composite z-score was -0.0201 in test [1]; -0.371 in test [2]; -0.397 in test [3]; 0.321 in test [5]; -0.243 in test [6]; 0.195 in test [7]. The composite z-score in [8] was 0.285; in test [9], 0.292; in test [10] it was 0.0114; in test [11], -0.261; in test [13] it was 0.551; in test [14], -0.354. The composite z-score in [15] was -0.679; in test [16] it was -0.0417; in [17], -0.138; in [18], -0.333; in [19] it was -0.173; in test [20], 1.54. Further, the z-score in [4] is -0.76 (inactive); in test [12] it was 0.0087.
On to `N#Cc1ccc(NN2C(C(O)c3cc(C(F)(F)F)cc(C(F)(F)F)c3)C=CC3C(=O)N(c4ccccc4)C(=O)C32)cc1` (stereo not given), for which the composite z-score in test [1] was 0.666; in test [2], 0.175; in test [3], 1.04; in test [5], 1.03; in test [6] it was 1.28; in test [7], 0.292. Besides, the composite z-score in [8] is 1.02; in test [9] it was -0.62; in [10] it was 0.733; in test [11], 1.39; in [13], 0.224; in [14], 2.44. Further, the composite z-score in [15] is 0.892; in test [16], -0.0009; in test [17], 0.0326; in [18], -0.753; in test [19] it was 1.73; in test [20] it was 0.692. For the same compound, the z-score in test [4] was 0.628 (inactive); in [12], -1.99.
With `COC(=O)[C@@H]1N=C(c2ccc(OCCCO)cc2)O[C@@H]1c1ccccc1N=[N+]=[N-]`, the composite z-score is 1.47 in test [1]; 1.14 in test [2]; 1.37 in test [3]; 0.046 in [5]; 0.981 in test [6]; -0.356 in test [7]. The composite z-score in [8] was -0.0503; in test [9], -0.68; in [10], 1.08; in [11] it was 0.515; in test [13] it was -0.187; in test [14], 1.54. Moreover, the composite z-score in test [15] is 1.04; in [16], -0.0445; in [17] it was 0.214; in [18] it was 0.619; in [19], 1.27; in [20], 1.42. Moreover, the z-score was -1.99 (inactive) in test [4] and -1.66 in test [12].
Regarding `COc1ccc([Si](C)(C)[C@@H]2[C@@H](CC(=O)N3CCC[C@H]3CO)O[C@]3(C(=O)N(Cc4cccc(N5CCC5=O)c4)c4ccccc43)[C@H]2C)cc1`, the composite z-score is 1.71 in test [1]; -0.264 in test [2]; 0.363 in test [3]; 0.118 in test [5]; 0.773 in test [6]; 0.144 in test [7]. Besides, the composite z-score in test [8] is 0.7; in [9], 0.726; in test [10], 0.245; in [11], 1.4; in [13], 0.162; in [14] it was 0.504. The composite z-score is -0.098 in [15]; -0.0236 in test [16]; 0.199 in [17]; 0.15 in test [18]; 0.989 in test [19]; 1.44 in [20]. In addition, the z-score is -0.399 (inactive) in [4] and -2.1 in test [12].
